In PubChem BioAssay AID2391 (Southern Research Specialized Biocontainment Screening …, 2010):
About 410 (0.13%) of roughly 310,000 compounds were called active. About 2% were inconclusive and are not listed. The rule behind the calls is not given here. Not all results are given here. Results with a measured potency or affinity are listed apart.

test: inhibition of RSV-induced cytopathic effect – HEp-2 cells, primary 10 µM value included (AID 2391); settings: at 10 µM, active compounds read high

CPE inhibition, inactive:
Cc1ccc(OCCCn2ccnc2)cc1C 0.08%
COc1cc(N)c(Cl)cc1C(=O)OCC(=O)Nc1cccnc1Cl 0.52%
COc1cc2c(cc1OC)[C@H](C)N(C(=O)CSc1nc(O)c(C(C)C)c(=O)[nH]1)CC2 0.69%
O=C(/C=C/c1c(F)cccc1Cl)N1CCOCC1 0.12%
O=C(/C=C/c1ccc(OCCCF)cc1)N1CCOCC1 2.87%
Cc1cc(C)n(-c2ccc(C(=O)OCC(=O)NCc3ccc(F)cc3)cc2)n1 0.92%
Cc1nc(-c2noc(-c3cccc(Cl)c3)n2)c(C(F)(F)F)o1 1.74%
CC(Nc1ccc2c(c1)OCCO2)C(=O)N1CCc2ccccc21 (configuration not stated) 3.03%
CC(C(=O)N1CCc2ccccc21)n1cccc1 (configuration not stated) 1.93%
CCOc1ccc(Br)cc1S(=O)(=O)Nc1ccc(C(=O)OCC(=O)Nc2ccc(C#N)cc2)cc1 2.94%
O=C(NC1CCN(S(=O)(=O)c2cccc(Cl)c2)CC1)C1CCCCC1 1.22%
CCOc1ccc(S(=O)(=O)NCCC(=O)Nc2nnc(C)s2)cc1 1.74%
CCCOc1ccc(N2C(=O)CC(N(CCc3ccc(OC)cc3)C(=O)c3ccccc3)C2=O)cc1 (configuration not stated) 3.8%
CCCOc1ccc(N2C(=O)CC(N(Cc3ccccc3)N=O)C2=O)cc1 (configuration not stated) -0.02%
N#C/C(=C\c1ccccc1O)C(=O)Nc1ccccn1 9.95%
Cc1cc([N+](=O)[O-])cc(C)c1OCC(=O)N/N=C/c1ccc(OC(=O)c2ccccc2)cc1 10.1%
COc1cc(/C=N/NC(=O)COc2c(C)cc([N+](=O)[O-])cc2C)ccc1OC(=O)c1ccccc1Br 5.39%
Cc1ccc(-n2c(=O)c3c4c(sc3n(Cc3cc(=O)n5ccccc5n3)c2=O)CCC4)cc1C 9.89%
COc1cc(-n2c(=O)c3ccccc3n(Cc3cc(=O)n4ccccc4n3)c2=O)cc(OC)c1OC 2%
Cc1sc2c(c1C)c(=O)n(-c1ccc(Cl)cc1)c(=O)n2Cc1cc(=O)n2ccccc2n1 8.46%
O=c1c2sccc2nc(SCc2cc(=O)n3ccccc3n2)n1Cc1ccccn1 0.36%
Cc1ccc(-n2c(=O)c3c(C)c(C)sc3n(Cc3cc(=O)n4ccccc4n3)c2=O)cc1C 11.6%
CCOc1ccc(-n2c(=O)c3sccc3n(Cc3ccc(C)cc3)c2=O)cc1 2.63%
Cc1sc2ncnc(N3CCC(C(=O)Nc4ccc(Br)cc4Br)CC3)c2c1C 10.1%
CCOC(=O)c1cc(-c2ccccc2)n(Cc2cc(CC)no2)n1 2.08%
Cc1ccc(-n2nc3c(c2NC(=O)c2ccco2)CS(=O)(=O)C3)cc1 1.04%
Cc1ccc(S(=O)(=O)Nc2ccncc2)c(C)c1N(C)S(=O)(=O)c1ccc(Cl)cc1 3.66%
CCOC(=O)c1c(C)nc2c(c1-c1cc(OC)ccc1OC)C(=O)c1ccccc1-2 0.88%
CN(C)[C@@H]1CCC[C@@H]1OC(=O)C(c1ccccc1)c1ccccc1 1.33%
COc1ccc(C(=O)NCc2nnc(SCC(=O)Nc3cc(C)on3)o2)cc1OC 0.22%
Cc1ccccc1-c1cc2nc(C)c(C)c(=O)n2[nH]1 2.53%
Cc1cccnc1NC1CCCCC1 0.99%
COc1ccc(NC(=O)COc2ccccc2C(=O)NCC(c2ccccc2)N(C)C)cc1Cl (configuration not stated) 0.1%
O=C(/C=C/c1c(Cl)cccc1Cl)Nc1ccncc1 15.2%
CN(C)c1ccc(NC(=O)/C=C/c2ccccc2Cl)cc1 4.05%
CCCCNCc1cc(Br)c(OCC(=O)N2CCOCC2)c(OC)c1 0.24%
O=C(O)Cc1ccc(NC(=O)c2ccc3c(c2)C(=O)N(Cc2ccco2)C3=O)cc1 1.76%
O=C(Nc1ccc2c(c1)CCC2)C1CCCN(c2ncccn2)C1 (configuration not stated) -1.9%
Cc1cccc(-c2nc(CSCC(=O)N3CCN(Cc4ccc5c(c4)OCO5)CC3)c(C)o2)c1 4.52%
CCOc1ccc(NC(=NCc2ccc3c(c2)OCO3)SC2CC(=O)N(c3ccccc3)C2=O)cc1 (configuration not stated) 1.98%
CCOc1ccc(NC(=NCc2ccc3c(c2)OCO3)SC2CC(=O)N(c3ccc(OCC)cc3)C2=O)cc1 (configuration not stated) 2.56%
O=C1CC(SC(=NCc2ccc3c(c2)OCO3)Nc2ccccc2)C(=O)N1c1ccccc1 (configuration not stated) 3.83%
O=C(O)c1ccc(N2C(=O)CC(SC(=NCc3ccc4c(c3)OCO4)Nc3ccccc3)C2=O)cc1 (configuration not stated) 5.3%
COc1ccc(CN2C(=O)c3cccnc3C2=O)cc1S(=O)(=O)N(C)c1cccc(C)c1 1.8%
O=C(Nc1ccc(Cn2cccn2)cc1)c1ccc(COc2cccc(Br)c2)cc1 -0.58%
Cc1ccc(C(=O)NCC2CCCN2S(=O)(=O)c2cccs2)cc1C (configuration not stated) 1.81%
CCCC(=O)Nc1cccc(-c2nc3cc(C)c(C)cc3o2)c1 1.54%
CCC(C)c1ccc2oc(-c3ccc(NC(=O)c4ncn[nH]4)cc3)nc2c1 (configuration not stated) 9.89%
Cc1ccc(-c2nc3cc(NC(=O)C(C)C)ccc3o2)cc1C 14.6%
Cc1ccc(-c2nc3cc(NC(=O)C(C)C)ccc3o2)cc1 4.38%
CCC(C)NCC(=O)Nc1ccc(-c2nc3cc(NC(=O)CNC(C)CC)ccc3o2)cc1 (configuration not stated) 1.28%
CCCC(=O)Nc1ccc(-c2nc3cc(C)ccc3o2)cc1 40.7%
Clc1ccc(CSc2ccc(-c3cccnc3)nn2)cc1 20.4%
Cc1c(C(=O)OCC(=O)Nc2c(C)n(C)n(-c3ccccc3)c2=O)oc2ccccc12 0.38%
Cc1cc(OCC(O)CN2CCCC2)cc(C)c1Cl (configuration not stated) -0.91%
CC(C)n1c(SCC(=O)N2CCCC2)nc2c1c(=O)n(C)c(=O)n2C -0.46%
CCCN(Cc1nnc(-c2ccccc2Cl)o1)C(=O)c1oc2ccccc2c1C 44%
